The nature of assay [1]: NCI Yeast Anticancer Drug Screen. Data for the rad50 strain (AID 155).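 Further: 0% = growth of vehicle-only cultures of the same strain.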 The conditions noted are these: S. cerevisiae rad50 strain growth inhibition, stronger effect = higher value. Summed up: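 Growth of the mutant yeast was measured after compound exposure and referenced to vehicle-treated cultures.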
Assay [2] in a line: NCI Yeast Anticancer Drug Screen. Data for the mec2-1 strain (AID 157). The conditions noted are these: S. cerevisiae mec2-1 strain, stronger effect = higher value. Summed up: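 Readout is yeast growth inhibition, normalised to vehicle-treated controls, in the mec2-1 strain exposed to compound.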
Assay [3] is described as follows: NCI Yeast Anticancer Drug Screen. Data for the sgs1 mgt1 strain (AID 161).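 Further: 0% = growth of cultures given vehicle only.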 The conditions noted are these: S. cerevisiae sgs1 mgt1 strain, stronger effect = higher value. Summed up:
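This yeast growth screen uses a strain with defined DNA-repair lesions; compound-treated growth is compared with vehicle-treated growth.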

A short description of assay [4]: NCI Yeast Anticancer Drug Screen. Data for the cln2 rad14 strain (AID 165).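 Further: 0% = growth equal to vehicle treated cultures.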 The following applies: S. cerevisiae cln2 rad14 strain, stronger effect = higher value. Summed up:
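Relative to vehicle controls, growth inhibition of compound-treated cln2 rad14 yeast was recorded.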

Assay [5] can be described thus: NCI Yeast Anticancer Drug Screen. Data for the bub3 strain (AID 167). The following applies: S. cerevisiae bub3 mutant strain, stronger effect = higher value. Summed up:
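Whole-cell yeast assay. The mutant strain was incubated with compounds, and growth inhibition was determined by comparison with vehicle-treated cells.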

The nature of assay [6]: NCI Yeast Anticancer Drug Screen. Data for the mlh1 rad18 strain (AID 175). The conditions noted are these: S. cerevisiae mlh1 rad18 strain growth inhibition, stronger effect = higher value. A digest of the protocol:
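Test agents were incubated with a yeast strain of defined genotype (DNA damage repair defect). Inhibition of growth was derived by comparison with vehicle-exposed cultures.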

The mark [7] stands for this setting: at 5.0 µM (retest, dose inferred, filed as 0.5).
Setting [8] is: at 50.0 µM (retest, dose inferred, filed as 5.0).

About 79,000 compounds went through this panel and 15% of them were active in at least one assay; those are over-represented in the sample as a whole. Unmarked numbers belong to inactive results. Activity calls are given as the source filed them. No stated cut-off is given here; in the data, active means growth inhibition above about 70%; inactive means the rest.

With `O=[N+]([O-])c1ccc(O)c(CCl)c1`, the growth inhibition in assay [1] (setting [7]) was 6%; in assay [1] (setting [8]), 41%; in assay [1] (at 50.0 µM), 16.5%; in assay [2] (setting [7]), -1%; in assay [2] (setting [8]) it was 22%; in assay [2] (at 50.0 µM), 1.6%. Besides, the growth inhibition in assay [3] (setting [7]) is 0%; in assay [3] (setting [8]) it was 36%; in assay [3] (at 50.0 µM) it was 20.9%; in assay [4] (setting [7]) it was 0%; in assay [4] (setting [8]), 5%; in assay [4] (at 50.0 µM), -4.15%. Also, the growth inhibition in assay [5] (setting [7]) is 3%; in assay [5] (setting [8]) it was 18%; in assay [5] (at 50.0 µM), 8.65%; in assay [6] (setting [7]), 4%; in assay [6] (setting [8]), 59%; in assay [6] (at 50.0 µM), 76.2% (active).

Turning to `[Cl][Sn]([c]1ccccc1)[c]1ccccc1`, the growth inhibition in assay [1] (setting [7]) is 41%; in assay [1] (setting [8]) it was 93% (active); in assay [1] (at 50.0 µM) it was 80.8% (active); in assay [2] (setting [7]), 30%; in assay [2] (setting [8]), 96% (active); in assay [2] (at 50.0 µM) it was 85.8% (active). Besides, the growth inhibition in assay [3] (setting [7]) was 56%; in assay [3] (setting [8]) it was 99% (active); in assay [3] (at 50.0 µM), 89% (active); in assay [4] (setting [7]) it was 34%; in assay [4] (setting [8]), 97% (active); in assay [4] (at 50.0 µM), 54.2%. Also, the growth inhibition in assay [5] (setting [7]) is 57%; in assay [5] (setting [8]), 98% (active); in assay [5] (at 50.0 µM) it was 87.8% (active); in assay [6] (setting [7]), 30%; in assay [6] (setting [8]), 90% (active); in assay [6] (at 50.0 µM), 83.5% (active).

Consider `CC(C)=CC1CC(C)C2(CCC3(C)CC4C(C(=O)CC4(C)O)/C(C=O)=C\CC32)O1` (stereo not given), for which the growth inhibition was 99% (active) in assay [1] (setting [7]); 100% (active) in assay [1] (setting [8]); 94.5% (active) in assay [1] (at 50.0 µM); 99% (active) in assay [2] (setting [7]); 100% (active) in assay [2] (setting [8]); 94.6% (active) in assay [2] (at 50.0 µM). Moreover, the growth inhibition is 99% (active) in assay [3] (setting [7]); 99% (active) in assay [3] (setting [8]); 95% (active) in assay [3] (at 50.0 µM); 99% (active) in assay [4] (setting [7]); 99% (active) in assay [4] (setting [8]); 93.6% (active) in assay [4] (at 50.0 µM). Besides, the growth inhibition is 99% (active) in assay [5] (setting [7]); 100% (active) in assay [5] (setting [8]); 94.5% (active) in assay [5] (at 50.0 µM); 99% (active) in assay [6] (setting [7]); 100% (active) in assay [6] (setting [8]); 93.7% (active) in assay [6] (at 50.0 µM).

For the compound `O=C(COc1ccc(Cl)c(Cl)c1)N(Cc1ccccc1)Cc1ccc[n+](Cc2ccc(S(=O)(=O)F)cc2)c1`, the growth inhibition was 4% in assay [1] (setting [7]); 99% (active) in assay [1] (setting [8]); 43.5% in assay [1] (at 50.0 µM); -59% in assay [2] (setting [7]); 100% (active) in assay [2] (setting [8]); 51.9% in assay [2] (at 50.0 µM). Besides, the growth inhibition in assay [3] (setting [7]) is 1%; in assay [3] (setting [8]), 100% (active); in assay [3] (at 50.0 µM), 53.6%; in assay [4] (setting [7]), 5%; in assay [4] (setting [8]), 98% (active); in assay [4] (at 50.0 µM), 56.9%. The growth inhibition was 3% in assay [5] (setting [7]); 99% (active) in assay [5] (setting [8]); 52.5% in assay [5] (at 50.0 µM); 4% in assay [6] (setting [7]); 99% (active) in assay [6] (setting [8]); 59.4% in assay [6] (at 50.0 µM).

In the case of `Nc1ccc(Cc2ccc(N)c(Cl)c2)cc1Cl`, the growth inhibition was -6% in assay [1] (setting [7]); 90% (active) in assay [1] (setting [8]); 78% (active) in assay [1] (at 50.0 µM); -8% in assay [2] (setting [7]); 78% (active) in assay [2] (setting [8]); 95.1% (active) in assay [2] (at 50.0 µM). For the same compound, the growth inhibition in assay [3] (setting [7]) was -1%; in assay [3] (setting [8]), 92% (active); in assay [3] (at 50.0 µM), 95.2% (active); in assay [4] (setting [7]), -10%; in assay [4] (setting [8]), 91% (active); in assay [4] (at 50.0 µM), 75.8% (active). For the same compound, the growth inhibition is 0% in assay [5] (setting [7]); 93% (active) in assay [5] (setting [8]); 96.8% (active) in assay [5] (at 50.0 µM); -3% in assay [6] (setting [7]); 97% (active) in assay [6] (setting [8]); 97.2% (active) in assay [6] (at 50.0 µM).

As to `CCC(C)(c1ccc(O)cc1)c1ccc(O)cc1`, the growth inhibition in assay [1] (setting [7]) was 13%; in assay [1] (setting [8]) it was 98% (active); in assay [1] (at 50.0 µM) it was 98.9% (active); in assay [2] (setting [7]) it was -5%; in assay [2] (setting [8]), 99% (active); in assay [2] (at 50.0 µM), 99.5% (active). Further, the growth inhibition in assay [3] (setting [7]) was 3%; in assay [3] (setting [8]), 98% (active); in assay [3] (at 50.0 µM), 98.8% (active); in assay [4] (setting [7]), 21%; in assay [4] (setting [8]), 98% (active); in assay [4] (at 50.0 µM) it was 99% (active). For the same compound, the growth inhibition is 43% in assay [5] (setting [7]); 99% (active) in assay [5] (setting [8]); 96.4% (active) in assay [5] (at 50.0 µM); 14% in assay [6] (setting [7]); 99% (active) in assay [6] (setting [8]); 98.7% (active) in assay [6] (at 50.0 µM).

For the compound `COc1c(O)c2c(c3cc(C(=O)N4CCc5c4c(O)c(OC)c4[nH]c(C(=O)N6CC7CC78C6=CC(=O)c6[nH]cc(C)c68)cc54)[nH]c13)CCN2C(N)=O` (stereo not given), the growth inhibition in assay [1] (setting [7]) is 97% (active); in assay [1] (setting [8]) it was 97% (active); in assay [1] (at 50.0 µM), 89.8% (active); in assay [2] (setting [7]) it was 98% (active); in assay [2] (setting [8]), 98% (active); in assay [2] (at 50.0 µM), 93% (active). Moreover, the growth inhibition is 96% (active) in assay [3] (setting [7]); 96% (active) in assay [3] (setting [8]); 90.5% (active) in assay [3] (at 50.0 µM); 95% (active) in assay [4] (setting [7]); 95% (active) in assay [4] (setting [8]); 89% (active) in assay [4] (at 50.0 µM). Moreover, the growth inhibition was 94% (active) in assay [5] (setting [7]); 96% (active) in assay [5] (setting [8]); 91% (active) in assay [5] (at 50.0 µM); 98% (active) in assay [6] (setting [7]); 97% (active) in assay [6] (setting [8]); 89.5% (active) in assay [6] (at 50.0 µM).

In the case of `COc1ccccc1[As]=O` (stereo not given), the growth inhibition was 1% in assay [1] (setting [7]); 99% (active) in assay [1] (setting [8]); 99.3% (active) in assay [1] (at 50.0 µM); -12% in assay [2] (setting [7]); 99% (active) in assay [2] (setting [8]); 99.6% (active) in assay [2] (at 50.0 µM). Besides, the growth inhibition in assay [3] (setting [7]) is 8%; in assay [3] (setting [8]), 99% (active); in assay [3] (at 50.0 µM) it was 99.5% (active); in assay [4] (setting [7]), -14%; in assay [4] (setting [8]) it was 99% (active); in assay [4] (at 50.0 µM), 98.6% (active). Also, the growth inhibition was 12% in assay [5] (setting [7]); 99% (active) in assay [5] (setting [8]); 99.2% (active) in assay [5] (at 50.0 µM); 25% in assay [6] (setting [7]); 99% (active) in assay [6] (setting [8]); 99.4% (active) in assay [6] (at 50.0 µM).

Regarding `Cc1cc(-c2ccccc2)cc(C)[n+]1[O-]`, the growth inhibition in assay [1] (setting [7]) was -1%; in assay [1] (setting [8]), 20%; in assay [1] (at 50.0 µM) it was 20.7%; in assay [2] (setting [7]) it was -6%; in assay [2] (setting [8]), 13%; in assay [2] (at 50.0 µM) it was 28.1%. Also, the growth inhibition in assay [3] (setting [7]) is -6%; in assay [3] (setting [8]) it was 12%; in assay [3] (at 50.0 µM), 54.6%; in assay [4] (setting [7]), -8%; in assay [4] (setting [8]), -13%; in assay [4] (at 50.0 µM) it was -31.3%. For the same compound, the growth inhibition in assay [5] (setting [7]) is -2%; in assay [5] (setting [8]), 14%; in assay [5] (at 50.0 µM), -12.7%; in assay [6] (setting [7]), -4%; in assay [6] (setting [8]), 30%; in assay [6] (at 50.0 µM) it was 5.4%.

For `Nc1nc(N)c(-c2ccc(Cl)c(Cl)c2)c(CCc2ccc(CNC(=O)Nc3ccc(S(=O)(=O)F)cc3)cc2)n1`, the growth inhibition in assay [1] (setting [7]) is 4%; in assay [1] (setting [8]), 28%; in assay [1] (at 50.0 µM), 56.8%; in assay [2] (setting [7]), 0%; in assay [2] (setting [8]), 19%; in assay [2] (at 50.0 µM), 34%. For the same compound, the growth inhibition in assay [3] (setting [7]) is -4%; in assay [3] (setting [8]), 35%; in assay [3] (at 50.0 µM) it was 79.8% (active); in assay [4] (setting [7]), 1%; in assay [4] (setting [8]), 40%; in assay [4] (at 50.0 µM), 25.8%. In addition, the growth inhibition is -1% in assay [5] (setting [7]); 25% in assay [5] (setting [8]); 25% in assay [5] (at 50.0 µM); 4% in assay [6] (setting [7]); 82% (active) in assay [6] (setting [8]); 84.7% (active) in assay [6] (at 50.0 µM).

These data come from PubChem BioAssay (NCI).
